# Pf growth 48h – inhibits P. falciparum growth in the first generation, 48 h; P. falciparum luciferase growth in erythrocytes, 48 h; AID 504832; 5.9% of 310,000 active; Potency, µM (top dose mostly 28.7 µM), most hits filed as inhibitors
#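 Read-out is firefly luciferase luminescence from an integrated reporter in P. falciparum, so falling signal marks reduced parasite growth. Infected erythrocytes were at 2% hematocrit and 0.1% parasitemia (final) in Albumax-supplemented RPMI 1640.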
# HCV inh – inhibitors of hepatitis C virus infection; Huh7.5.1 HCVcc-Cre infection, luciferase reporter, 44 h; Potency, µM (doses to about 41.8 µM), most hits filed as inhibitors; 3.4% of 340,000 active; AID 651820
#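 Cells (1,000/well) were plated 4 h before compound, then infected with HCVcc-Cre virus (~0.5 moi). After 44 h further culture, infection was read as luciferase luminescence following a 15 min substrate incubation at room temperature.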
# NS1 inh – blocks influenza NS1 protein function; Potency, µM (highest dose often 46.1 µM); 0.4% of 270,000 active; AID 2326; calls by dose curve; also: actives are rising curves; nearly all actives have a fitted effect of over 50% in size
#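 OD600 was taken as the measure of yeast growth restored by compound in an NS1-expressing S. cerevisiae strain. Cells had been washed out of glucose medium and diluted 1:100 into galactose -URA medium, pH 6.0.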
# Pf growth 96h – P. falciparum growth inhibition at 96 hour, primary screen for plastid delayed-death inhibitors; 6.9% of 320,000 active; P. falciparum luciferase reporter growth, 96 h; AID 504834; Potency, µM (titrated, usually from 28.7 µM), most hits filed as inhibitors
#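 Parasite growth measured via integrated firefly luciferase reporter in P. falciparum. Infected erythrocytes at 2% hematocrit, 0.05% parasitemia final were treated 96 hours at 37 C under 5% CO2, and luminescence was read.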
# AMA1 RON2 block – disrupts binding of P. falciparum AMA1 to RON2; AlphaScreen AMA1-biotinylated RON2 peptide binding; Potency, µM (doses to about 58.2 µM), usual class: inhibitors; 0.2% of 360,000 active; also: nearly all actives have a fitted effect of over 45% in size
#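 AMA1 (3D7) with his tag at 25 nM final met compounds first, then biotinylated RON2 peptide at 25 nM; detection used donor plus acceptor beads, 10 µg/mL apiece, read by AlphaScreen after 30 min at room temperature.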
# SARS PLP yeast – inhibitors of SARS-CoV papain-like protease in yeast; Potency, µM (series often up to 32.9 µM), most hits filed as activators; S. cerevisiae expressing SARS-CoV PLpro, growth rescue; 0.19% of 330,000 active; calls by dose curve; also: nearly all actives have a fitted effect of over 55% in size
# A number is an active result; . = inactive; ? = inconclusive; / = no result shown; [ ] = dose if it differs, or a comment. This is a sample that favours compounds with a hit; in the whole collection about 12% have one here. Unless noted, calls follow the shape of the dose curve; as a rule, active = well fitted curve in the direction sought with a large enough effect; inconclusive = small, poorly fitted or top-dose-only effect, or another doubt; inactive = no such curve, though single readings can be large; an effect the other way counts as inactive or inconclusive.
SMILES,Pf growth 48h,HCV inh,NS1 inh,Pf growth 96h,AMA1 RON2 block,SARS PLP yeast
Cc1cc(OCC(=O)Nc2ncn[nH]2)ccc1Cl,.,.,/,1.9µM,.,.
O=C(C[n+]1cc(Br)cc(Br)c1)c1ccc(Cl)cc1,.,32µM,.,?,.,.
CCOc1cc(NC(=S)Nc2ccccc2)c(OCC)cc1NC(=O)c1ccccc1,?,?,?,8.3µM,.,.
COc1ccccc1C1CC(c2cccc(NS(C)(=O)=O)c2)=NN1S(=O)(=O)c1ccccc1 (stereo not drawn),?,.,.,?,.,.
CCCCn1c(N)c(N(CC(C)C)C(=O)C2CCN(S(=O)(=O)c3ccc(C)cc3C)CC2)c(=O)[nH]c1=O,13µM,?,/,?,.,.
CC(=O)c1cc2c(cc1F)C(C)(C)CCC2(C)C,/,.,/,/,.,/
CCC(C)Nc1nc(-c2c[nH]c3ccccc23)cs1 (stereo not drawn),8.3µM,?,.,?,.,.
CCOCc1c(C(=O)N2CCN(CC(=O)Nc3ccc(F)cc3)CC2)oc2ccccc12,?,.,/,?,.,.
COc1cc(NC(=O)c2ccc(S(=O)(=O)N(C)c3ccccc3)cc2)cc(OC)c1,/,11.2µM,/,/,.,.
CCc1nc2ccccc2c(C(=O)OCC(=O)Nc2ccc(S(=O)(=O)N3CCOCC3)cc2)c1C,9.28µM,11.2µM,.,.,.,.
O=C1c2cccnc2C(=O)N1Cc1ccc(S(=O)(=O)N2CCOc3ccccc32)cc1,.,.,.,.,.,?
Cc1ccc(CNC(=O)c2ccc(N3CCC4(CC3)CC(c3cccc(Br)c3)=NO4)c(NC(=O)c3cccc(C)c3)c2)cc1,?,.,/,.,.,.
CCOC(=O)c1[nH]c(C(=O)O)c(CCC(=O)OC)c1C,.,.,.,12µM,.,.
CCOC(=O)c1[nH]c2ccc(Br)cc2c1NC(=O)CCN1CCN(C(=O)OCC)CC1,10µM,.,.,.,.,.
Cc1cccc(OCCSc2nnc(-c3ccoc3C)n2C)c1,.,.,.,12µM,.,.
Cc1cc(C)c(S(=O)(=O)N2CCOC2CNC(=O)C(=O)NCCN2CCOCC2)c(C)c1 (stereo not drawn),?,.,.,.,.,.
O=C(O)c1ccc(N=NN2CCCC2)cc1,.,.,/,.,.,.
CC(C)C1C(c2ccccc2)NC(c2ccccc2)CC1(O)c1ccc(F)cc1 (stereo not drawn),4.1µM,?,.,?,.,.
O=C(CCc1nc2ccccc2c(=O)[nH]1)Nc1ccccc1N1CCCCC1,/,/,/,/,.,/
COc1ccc(CSc2nc(C)[nH]c2[N+](=O)[O-])cc1[N+](=O)[O-],.,.,.,.,.,.
CCCCn1c(O)c(/C(CC)=N/N2CCCCC2c2cccnc2)c(=O)[nH]c1=S (stereo not drawn),9.3µM,.,.,2.9µM,.,.
CC(=O)Nc1cccc(N=NN2CCCCC2)c1,.,.,.,.,.,.
CCC(C)NC(=O)c1ccccc1NC(=O)Nc1ccccc1 (stereo not drawn),.,.,.,.,.,.
CCC(C)c1ccc(C(C)NC(=S)NC2CCCCC2)cc1 (stereo not drawn),7.4µM,?,.,9.3µM,.,.
O=C(Nc1ccc(C2CC2(Cl)Cl)cc1)c1ccccc1Br (stereo not drawn),.,.,.,0.93µM,.,.
SMILES,Pf growth 48h,HCV inh,NS1 inh,Pf growth 96h,AMA1 RON2 block,SARS PLP yeast
CCCCc1noc(-c2c(-c3ccccc3Cl)noc2C)n1,?,.,/,.,.,.
COc1ccc(OC)c(-n2c(CN3CCC(C(N)=O)CC3)nc3ccccc3c2=O)c1,.,.,.,.[5.75 µM],.,.
Cc1ccc(CNC(=O)c2ccc(N3CCC4(CC3)CC(c3ccccc3)=NO4)c(NC(=O)c3cccc(C)c3)c2)cc1,4.1µM,.,/,?,.,.
N#Cc1cc(Cl)c(NCC2CCCO2)cc1C#N (stereo not drawn),.,.,.,?,.,.
CCCc1noc2c1/C(=N\O)CC(c1ccccc1)C2 (stereo not drawn),9.3µM,.,.,?,.,.
COc1ccccc1C1Nc2ccccc2NC2=C1C(=O)CC(C)(C)C2 (stereo not drawn),.,.,.,.,.,.

# From PubChem
